Screening data as filed in PubChem.
Sa ugtP lethal – kills S. aureus RN4220 lacking UgtP | S. aureus RN4220 ugtP deletion, OD600 growth, 16 h | 330,000 compounds, 0.54% hits | growth inhibition, % (concentration not given with the values); in the data active = growth inhibition above about 68%;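 also: plate controls were untreated wells for no effect and antibiotic for full effect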
CCHF vOTU inh – CCHFV vOTU protease inhibition. Pep-AMC fluorescence. inhibition, % at 11.5 µM. 370,000 compounds, 0.55% hits. AID 651958; in the data active = inhibition above about 30%; also: 0% = vehicle wells with enzyme and 100% = no enzyme wells
Sa RN4220 lethal – kills Staphylococcus aureus RN4220; 330,000 compounds, 0.33% hits; inhibition, % (concentration not given with the values); S. aureus RN4220 growth, OD600, 16 h; AID 1259311; in the data active = inhibition above about 85%;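 also: plate controls were untreated cells for no effect and reference antibiotic for full effect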
BJeLR viability – kills HRASV12-expressing BJeLR cells; BJeLR (HRASV12) viability, CellTiter-Glo ATP luminescence, 48 h; inhibition, % (concentration not given with the values); 300,000 compounds, 0.17% hits; AID 1554; in the data active = inhibition above about 50%
RecA splice inh – blocks M. tuberculosis RecA intein splicing. P9WHJ3. cell-free RecA intein splicing, fluorescence. inhibition, % (concentration not given with the values). 290,000 compounds, 0.75% hits. AID 2221; in the data active = inhibition above about 30%;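 also: 0% = vehicle wells and 100% = reference inhibitor control wells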
Target sequence (P9WHJ3 whole entry, looked up, canonical isoform): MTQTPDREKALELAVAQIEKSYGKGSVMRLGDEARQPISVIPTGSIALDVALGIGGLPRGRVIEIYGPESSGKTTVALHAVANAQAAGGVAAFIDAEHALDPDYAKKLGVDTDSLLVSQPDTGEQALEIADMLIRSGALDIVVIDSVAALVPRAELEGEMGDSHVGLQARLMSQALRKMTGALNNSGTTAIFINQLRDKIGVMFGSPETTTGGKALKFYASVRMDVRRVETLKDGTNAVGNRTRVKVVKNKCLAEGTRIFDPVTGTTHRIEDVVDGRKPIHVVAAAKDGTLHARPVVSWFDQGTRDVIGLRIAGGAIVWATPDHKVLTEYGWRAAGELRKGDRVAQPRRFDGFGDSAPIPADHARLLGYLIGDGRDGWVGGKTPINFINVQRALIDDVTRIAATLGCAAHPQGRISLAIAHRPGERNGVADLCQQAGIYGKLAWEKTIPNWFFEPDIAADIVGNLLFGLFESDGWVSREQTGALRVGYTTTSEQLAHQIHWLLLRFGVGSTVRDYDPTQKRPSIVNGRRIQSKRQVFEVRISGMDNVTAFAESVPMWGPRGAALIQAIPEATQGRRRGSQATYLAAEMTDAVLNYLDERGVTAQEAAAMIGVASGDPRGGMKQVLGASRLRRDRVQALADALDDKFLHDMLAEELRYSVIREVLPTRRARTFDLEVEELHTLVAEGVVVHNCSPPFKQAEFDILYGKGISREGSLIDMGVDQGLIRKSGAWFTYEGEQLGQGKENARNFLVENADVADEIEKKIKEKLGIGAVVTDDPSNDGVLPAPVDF
Mtb hypoxia rep – inhibitors of hypoxia-regulated fluorescent reporter in Mycobacterium tuberculosis | M. tuberculosis hypoxia-regulated fluorescent reporter, fluorescence | fluorescence inhibition, % (concentration not given with the values) | 300,000 compounds, 0.1% hits | AID 1159583; in the data active = fluorescence inhibition mostly above about 23%, no sharp cut-off; inactive = mostly below about 17%
* marks the source's active call; other numbers are inactive results. This is a sample that favours compounds with a hit; in the whole collection about 1.6% have one here.

How did CC(NC(=O)CCC1CCC(=O)N1)c1ccccc1 (configuration not stated) do in these assays?
Sa ugtP lethal: 0; Sa RN4220 lethal: 8; Mtb hypoxia rep: -3

What do the screens show for `COc1cc(/C=C2/C(=O)N(c3ccc(Br)cc3)N=C2C)cc(OC)c1OC`?
Sa ugtP lethal: 8; Sa RN4220 lethal: 5; BJeLR viability: 25; RecA splice inh: 63*; Mtb hypoxia rep: 7

What do the screens show for `O=[N+]([O-])c1cc(Cl)c2cccnc2c1O`?
Sa ugtP lethal: 100*; CCHF vOTU inh: 23; Sa RN4220 lethal: 99*; BJeLR viability: 6; RecA splice inh: 1; Mtb hypoxia rep: 10

What do the screens show for `COc1ccc(Cl)cc1CN1CCN(c2nc(C)cc(C)c2C#N)CC1`?
Sa ugtP lethal: 100*; CCHF vOTU inh: 3; Sa RN4220 lethal: 99*; BJeLR viability: -13; RecA splice inh: 7

What do the screens show for `CCSc1nnc(NC(=O)[C@H](C)N2C(=O)C3CC=CCC3C2=O)s1` (some centres not stated)?
Sa ugtP lethal: 5; CCHF vOTU inh: 6; Sa RN4220 lethal: 0; RecA splice inh: -3; Mtb hypoxia rep: 30*

What do the screens show for `O=S(=O)(c1ccccc1)N1CCN(c2ncnc3scc(-c4ccccc4)c23)CC1`?
Sa ugtP lethal: 98*; CCHF vOTU inh: 1; Sa RN4220 lethal: 96*; BJeLR viability: -7; Mtb hypoxia rep: -5

Results for Oc1c(I)cc(Cl)c2cccnc12 ?
Sa ugtP lethal: 100*; CCHF vOTU inh: 8; Sa RN4220 lethal: 99*; BJeLR viability: 9; RecA splice inh: 16; Mtb hypoxia rep: 3

Results for CC1CCC2C(=O)N3C(CCC(C)C3c3ccc(Br)cc3)C(=O)N2C1c1ccc(Br)cc1 (configuration not stated) ?
Sa ugtP lethal: 6; Sa RN4220 lethal: -7; Mtb hypoxia rep: 5

What do the screens show for `COC(CC1OC1C(O)C(C)OCc1ccccc1)OC` (configuration not stated)?
Sa ugtP lethal: 5; Sa RN4220 lethal: 7; Mtb hypoxia rep: 4

How did O=C(O)C(Cc1ccccc1)NC(=O)N1CCOCC1 (configuration not stated) do in these assays?
Sa ugtP lethal: -1; Sa RN4220 lethal: 5; Mtb hypoxia rep: 6

Results for O=C(Cn1cncn1)NN=Cc1cc([N+](=O)[O-])ccc1O ?
Sa ugtP lethal: 76; Sa RN4220 lethal: 88*; Mtb hypoxia rep: 12

Results for COc1cc([C@@H]2c3cc4c(cc3[C@@H](NC3CCN(Cc5ccccc5)CC3)[C@H]3COC(=O)[C@H]23)OCO4)cc(OC)c1O ?
BJeLR viability: 86*; RecA splice inh: -5

How did N#Cc1c(N)n(-c2cccc(C(=O)O)c2)c2nc3ccccc3nc12 do in these assays?
Sa ugtP lethal: 8; CCHF vOTU inh: -376; Sa RN4220 lethal: 3; BJeLR viability: 3; RecA splice inh: -213; Mtb hypoxia rep: 13

How did CCCCS/C(=C(/C#N)C(N)=O)c1cc2c([nH]1)CCCC2 do in these assays?
Sa ugtP lethal: 4; CCHF vOTU inh: 12; Sa RN4220 lethal: 15; BJeLR viability: 2; RecA splice inh: 36*; Mtb hypoxia rep: 12

Results for C/C(Cl)=C/Cn1c(SCC(C)C)nc2c1c(=O)[nH]c(=O)n2C ?
Sa ugtP lethal: -1; CCHF vOTU inh: 1; Sa RN4220 lethal: -3; BJeLR viability: 3; RecA splice inh: 2

What do the screens show for `Cc1c(C(N)=O)c(-c2ccccc2)nn1-c1ccccc1`?
Sa ugtP lethal: 5; CCHF vOTU inh: -18; Sa RN4220 lethal: 4; BJeLR viability: -16; RecA splice inh: -7; Mtb hypoxia rep: 13

What do the screens show for `COC(=O)C(O)(c1ccc(NC(=S)NC(=O)c2ccc(Cl)cc2Cl)cc1)C(F)(F)F` (configuration not stated)?
Sa ugtP lethal: 86*; CCHF vOTU inh: 25; Sa RN4220 lethal: 5; BJeLR viability: -4; RecA splice inh: 5; Mtb hypoxia rep: -4

How did CCC(C)C(C(=O)N1CCNCC1)n1cc(C(N)Cc2ccc(O)cc2)nn1 (configuration not stated) do in these assays?
Sa ugtP lethal: -4; Sa RN4220 lethal: 4; Mtb hypoxia rep: 4

Results for Cc1ccccc1C(=O)NC(=S)Nc1ccc(Oc2ccc(Cl)cc2)cc1 ?
Sa ugtP lethal: 86*; CCHF vOTU inh: 1; Sa RN4220 lethal: -14; BJeLR viability: -5; RecA splice inh: -1

Results for COc1ccc(-c2ccc(C3C4C=CCC[C@@]4(C)C(=O)N3Cc3ccccc3)c(F)c2)cc1OC (some centres not stated) ?
Sa ugtP lethal: 11; Sa RN4220 lethal: -3; Mtb hypoxia rep: -1

How did C#CCOCCOCCOCCNc1nc(N2CCN(C(=O)C(CCCCN)n3cc(CCCC)nn3)CC2)nc(N2CCN(C(=O)C(C(C)CC)n3cc(CCCCN)nn3)CC2)n1 (configuration not stated) do in these assays?
Sa ugtP lethal: 5; Sa RN4220 lethal: 3; Mtb hypoxia rep: 5

Results for Cc1cc(N2CCNC[C@@H]2C)ccc1N1CC[C@@H](O)C1 ?
CCHF vOTU inh: 17

How did Cc1cccc(C)c1NC(=O)CN1C(=O)S/C(=C\c2cccn2-c2cccc(C(=O)O)c2)C1=O do in these assays?
Sa ugtP lethal: -2; CCHF vOTU inh: 5; Sa RN4220 lethal: 3; BJeLR viability: 3; RecA splice inh: 3

How did O=C(NC(=S)Nc1ccc(Oc2ccccc2)cc1)c1ccc(Cl)cc1 do in these assays?
Sa ugtP lethal: 98*; CCHF vOTU inh: -8; Sa RN4220 lethal: -7; BJeLR viability: -9; RecA splice inh: 5

Results for Cc1csc(C(C#N)C(=O)c2cc3ccccc3o2)n1 (configuration not stated) ?
Sa ugtP lethal: 79; CCHF vOTU inh: 14; Sa RN4220 lethal: 84*; BJeLR viability: 6; Mtb hypoxia rep: 4

What do the screens show for `CC(=O)NC1C(=O)N(CCN2CCOCC2)c2ccc(C)cc21` (configuration not stated)?
Sa ugtP lethal: -7; Sa RN4220 lethal: 0; BJeLR viability: 3; RecA splice inh: 65*; Mtb hypoxia rep: 9

What do the screens show for `COc1ccc(O)c(-c2cc(-c3cccc(Br)c3)n[nH]2)c1`?
Sa ugtP lethal: 86*; CCHF vOTU inh: 21; Sa RN4220 lethal: 42; BJeLR viability: 8; RecA splice inh: 16; Mtb hypoxia rep: 11

What do the screens show for `O=C(O)CC1c2cc(F)ccc2S(=O)(=O)N1C1CCN(Cc2ccccc2)CC1` (configuration not stated)?
Sa ugtP lethal: -5; Sa RN4220 lethal: 4; Mtb hypoxia rep: 6

Results for NC(=O)CCC(NC(=O)c1ccc(F)cc1)C(=O)OCC(=O)NCc1ccc(F)cc1 (configuration not stated) ?
Sa ugtP lethal: -3; Sa RN4220 lethal: 2; Mtb hypoxia rep: 6

How did c1ccc(CSc2nnc(-c3cccnc3)o2)cc1 do in these assays?
Sa ugtP lethal: 7; CCHF vOTU inh: -9; Sa RN4220 lethal: 3; BJeLR viability: -2; RecA splice inh: -4; Mtb hypoxia rep: 40*
